Measured values: PubChem BioAssay AID1117361 (Southern Research Institute, 2015)
Hit rate of the full screen: of about 3,600 compounds, about 900 (25%) were called active. How the calls were made is not given here. The list is a sample of the results. Entries with a potency or affinity are not part of this list.

Molecular target: Protein Tat (Human immunodeficiency virus type 1 group M subtype B (isolate HXB2)) (UniProt P04608)
Test: HIV-1 Tat–TAR interaction blockers – biochemical, fluorescence polarization, FAM-labeled TAR RNA, counter-screen for Vif-APOBEC3G degradation inhibitor project, dose response (AID 1117361)
Conditions: Tat-TAR RNA binding; series mostly up to 100 µM; inhibition: at the top concentration

SMILES	outcome	inhibition
Cc1sc2nc(SCC(=O)N3CCOCC3)[nH]c(=O)c2c1C	inactive	–
Cc1cc(C)cc(C(=O)N2CCC(C(N)=O)CC2)c1	–	6.76% (inactive)
O=C(CNS(=O)(=O)c1ccccc1)OCC(=O)c1ccc(OC(=O)c2ccccc2)cc1	inactive	–
O=C1CCc2cc(S(=O)(=O)NC(Cc3ccccc3)C(=O)NCC3CCCO3)ccc2N1 (stereo not given)	–	7.43% (inactive)
NC(=O)c1nsnc1-c1ccccc1O	inactive	–
CC1C=CC=CC=CC=CC=CC=CC=CC(OC2OC(C)C(O)C(N)C2O)CC2OC(O)(CC(O)CC(O)C(O)CCC(O)CC(O)CC(=O)OC(C)C(C)C1O)CC(O)C2C(=O)O (stereo not given)	–	25.1% (inactive)
COc1ccc(S(=O)(=O)N(C)Cc2cccs2)cc1Br	–	0.68% (inactive)
O=C(OCn1nnc2ccccc2c1=O)C1=COCCO1	–	0.68% (inactive)
CC(=O)Nc1ccc(N=Nc2ccccc2)cc1	inactive	–
O=C(NCCNC(=O)c1cc(OCC(F)(F)F)ccc1OCC(F)(F)F)Nc1cccc(C(F)(F)F)c1	–	2.73% (inactive)
Cc1cc(-c2ccccc2)nc(Oc2ccc(C(C)(C)C)cc2)c1S(C)(=O)=O	–	2.73% (inactive)
CCc1nnc(NC(=O)CSc2nnc(Cc3ccccc3)n2-c2ccc(OC)cc2)s1	inactive	–
COc1ccc(C(=O)NC2CC3CCCC(C2)N3CC(C)C)cc1 (stereo not given)	–	5.59% [at 50 µM] (inactive)
COc1ccc(CN2CCNC(=O)C2CC(=O)NC2CCCC2)cc1OC (stereo not given)	–	11.7% (inactive)
C=C1Cn2c(nnc2-c2ccc(Cl)cc2)S1	–	3.38% (inactive)
Cc1ccc(C)c(OCCC(=O)Nc2ccccc2C(=O)NC2CC2)c1	inactive	–
CCC1CCC2(CC1)NC(=O)N(CC(=O)Nc1ccc(OC)c(Cl)c1)C2=O (stereo not given)	–	0.82% (inactive)
Cc1ccc2c(Cl)cc(Cl)c(OCC(=O)NCc3ccco3)c2n1	–	2.03% (inactive)
CC(C)(C)NC(=O)COC(=O)c1cc(S(=O)(=O)N2CCCCC2)ccc1N1CCOCC1	–	14.2% (inactive)
CCOCCCNC(=O)c1ccccc1Br	inactive	–
O=C1[C@@H]2CSCN2C(=O)CN1CCc1cccc(F)c1	inactive	–
COc1ccc(C(=O)Cn2c(=N)n(C)c3ccccc32)cc1	inactive	–
CCn1c(CNC(C)=O)nnc1SCC(=O)c1ccc(Br)cc1	inactive	–
CCN(c1ccccc1)S(=O)(=O)c1ccc(C(=O)NNC(=O)c2ccccc2F)cc1	inactive	–

SMILES	outcome	inhibition
CC(C)CN(C(=O)CN1CCN(S(=O)(=O)c2ccccc2)CC1)c1c(N)n(CC(C)C)c(=O)[nH]c1=O	inactive	–
CN(C(=O)CSc1nnc(N)s1)c1c(N)n(Cc2ccccc2)c(=O)[nH]c1=O	–	7.43% (inactive)
Cc1cccc(N2CCN(CC(=O)Nc3nccs3)CC2)c1C	–	3.38% (inactive)
COC(=O)CSc1nnc(CNC(=O)c2ccccc2OC)n1-c1ccc(OC)cc1	–	2.73% (inactive)
CS(=O)(=O)N1CCCC(C(=O)NCCCN2CCC(Cc3ccccc3)CC2)C1 (stereo not given)	–	3.41% (inactive)
O=C1C2C3CC(C(Br)C3Br)C2C(=O)N1c1ccccn1 (stereo not given)	–	1.35% (inactive)
CCOc1ccc2nc(N3CCCC(C(=O)NCCCN4CCOCC4)C3)sc2c1 (stereo not given)	inactive	–
COc1cc(OC)c2ccc(=O)oc2c1C(CCN1CCCC(C)C1)c1ccc2c(c1)OCO2 (stereo not given)	–	0.82% (inactive)
O=C1C(Cc2ccccc2)SC(=Nc2ccccc2)N1c1ccccc1 (stereo not given)	–	0.68% (inactive)
COc1ccc2[nH]c(C(=O)O)c(CCN3C(=O)c4cccc([N+](=O)[O-])c4C3=O)c2c1	inactive	–
COc1ccc2nc(NNC(=O)c3cc(=O)c4ccccc4o3)sc2c1	–	19% (inactive)
Cc1ccc2cc3c(NC(=O)c4cccnc4)nn(C)c3nc2c1	–	18.2% (inactive)
O=C1C2CCCN2C(c2ccccc2)N1c1nccs1 (stereo not given)	–	17.1% (inactive)
O=C1NN(c2cccc(Br)c2)C(=O)/C1=C\c1ccccc1	inactive	–
CCCCc1cc(=O)oc2cc(OCC(=O)N(CC)CC)c(Cl)cc12	inactive	–
Cc1ccccc1C(=O)NCC(=O)OC(C)C(=O)NC(C)CCc1ccccc1 (stereo not given)	–	5.77% (inactive)
O=C(Nc1cccc(OC(F)(F)F)c1)c1ccc(Br)o1	–	20.9% (inactive)
CC(C)(C)n1nc2c(c1NC(=O)c1ccc(Br)o1)CS(=O)C2 (stereo not given)	–	9.55% (inactive)
Cc1cc(C)c2nc(SCC(=O)NCCN3C(=O)CSC3=O)cc(C)c2c1	inactive	–
CCN(CC)CCNC(=O)Cc1c(C(=O)O)n(C)c2ccccc12	–	10.8% (inactive)
COc1ccc(NC(=O)CN2CCC(C(N)=O)CC2)cc1	–	0.68% (inactive)
O=c1cc(CO)oc(C(Nc2ccccn2)c2ccc(F)cc2)c1O (stereo not given)	–	16.2% (inactive)
OCCNc1ccc(Cl)cc1	–	6.08% (inactive)
O=C(c1ccco1)N1CCN=C1SCc1cccc(Cl)c1	–	6.08% (inactive)

SMILES	outcome	inhibition
O=C(c1ccco1)N1CCN(C(=O)c2cn(-c3ccccc3)nc2-c2ccccc2)CC1	–	6.6% (inactive)
CC(C)(C)c1cc(C(C)(C)C)cc(S(=O)(=O)CCc2ccccn2)c1	–	3.41% (inactive)
C#CC(=O)N(c1cc(OC)ccc1OC)C(C(=O)NC1CCCC1)c1cccs1 (stereo not given)	–	5.41% (inactive)
CCOC(=O)Nc1nnc(-c2ccccc2OC)s1	–	2.73% (inactive)
COc1ccccc1-c1c(C)[nH]n2c(=O)c(Cc3ccccc3)c(C)nc12	inactive	–
O=C(O)Cn1c(SC2CCCCC2)nc2ccccc21	–	0.68% (inactive)
Cc1nn(Cc2ccc(Cl)cc2)c(C)c1NC(=O)c1cc(-c2ccc3c(c2)OCO3)on1	inactive	–
Cc1cc(C)cc(NC(=O)CN2CCC(NC(=O)Cc3ccccc3)CC2)c1	inactive	–
CC(C)c1ccc(-c2nc(N3CCCC3)nc3n[nH]c(N)c23)cc1	–	3.38% (inactive)
N#Cc1ccc(N2CCN(C(=O)c3cccc(F)c3)CC2)c(F)c1	–	5.41% (inactive)
CC(C)Oc1ccc2ccccc2c1C=O	–	21.6% (inactive)
Cc1cc(C)n2nc(SC(C)C(=O)N3CCCC3)nc2n1 (stereo not given)	inactive	–
Oc1ccc(/C=N/N=C/c2ccc(O)c(O)c2)cc1O	inactive	–
COc1ccc(CCNCc2ccc(OCc3ccccc3)cc2)cc1	–	0.33% (inactive)
Cc1nc(OCc2ccccc2)c2ccccc2n1	–	5.41% (inactive)
O=c1cc(CSc2ccccn2)c2ccccc2[nH]1	–	6.08% (inactive)
Cc1ccnc(N2CCCC(C(=O)Nc3cc(F)ccc3C)C2)n1 (stereo not given)	–	3.67% (inactive)
Cn1c(=O)c2c(ncn2CCCNC2=CC(C)(C)CC(=O)C2)n(C)c1=O	–	0.68% (inactive)
N=C1C(c2nc3ccccc3c(=O)[nH]2)=C(O)CN1c1ccccc1	–	5.41% (inactive)
C/C(=N\OCC(=O)Nc1ccc2c(c1)OCCO2)c1ccc2c(c1)OCCO2	–	3.41% (inactive)
O=C(Nc1ccc2c(c1)OCCO2)C1CCC1	–	4.73% (inactive)
COc1ccc(-c2cc(C(=O)NCCCn3ccnc3)no2)cc1OC	–	2.7% (inactive)
